Results taken from the supplement of paper PMC10849652.
Of roughly 7,900 targets only a part is listed; those with a hit were picked by preference. About 0.6% of all pairs of compound and target were hits.

What follows are targets tested with NC1(c2ccc(-c3nc4ccn5c(=O)[nH]nc5c4cc3-c3ccccc3)cc2)CCC1 (assay: log2 fold change, soluble protein after heating vs DMSO (PISA); higher = thermal stabilisation; K562 cells, 10 uM, 30 min; active = over 0.2 and 3.5 SD of the protein, either way, in both replicates (recomputed)).
Summary of the method: (§1)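 K562 cells (2×10^6 cells/mL) were treated with 10 μM compound for 30 min, and aliquots were heated for 3 min over 48°C-58°C. Pooled aliquots were extracted in PBS with 0.5% NP-40 at 4°C, and the supernatant after 21,000xg for 90 min was measured by TMTpro 16plex LC-MS/MS with channel sums equalised. Reported thermal stability, relative to control samples and from duplicates, is a log2 fold change.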

Chain of UniProt Q9Y2Y0 (Q9Y2Y0 whole entry, looked up): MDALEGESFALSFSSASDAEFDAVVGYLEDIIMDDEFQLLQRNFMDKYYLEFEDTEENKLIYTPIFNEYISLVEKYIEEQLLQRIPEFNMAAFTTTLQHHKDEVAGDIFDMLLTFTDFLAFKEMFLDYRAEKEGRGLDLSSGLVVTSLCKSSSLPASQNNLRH
Chain of UniProt Q9UHQ4 (Q9UHQ4 whole entry, looked up): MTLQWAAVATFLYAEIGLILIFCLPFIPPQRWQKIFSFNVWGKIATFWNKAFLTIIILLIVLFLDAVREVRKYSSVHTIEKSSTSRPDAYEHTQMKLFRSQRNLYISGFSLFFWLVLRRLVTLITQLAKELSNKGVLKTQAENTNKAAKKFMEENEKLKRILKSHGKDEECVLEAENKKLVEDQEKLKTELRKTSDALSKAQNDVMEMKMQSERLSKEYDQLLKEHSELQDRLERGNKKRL
Chain of UniProt Q2TAA5 (Q2TAA5 whole entry, looked up): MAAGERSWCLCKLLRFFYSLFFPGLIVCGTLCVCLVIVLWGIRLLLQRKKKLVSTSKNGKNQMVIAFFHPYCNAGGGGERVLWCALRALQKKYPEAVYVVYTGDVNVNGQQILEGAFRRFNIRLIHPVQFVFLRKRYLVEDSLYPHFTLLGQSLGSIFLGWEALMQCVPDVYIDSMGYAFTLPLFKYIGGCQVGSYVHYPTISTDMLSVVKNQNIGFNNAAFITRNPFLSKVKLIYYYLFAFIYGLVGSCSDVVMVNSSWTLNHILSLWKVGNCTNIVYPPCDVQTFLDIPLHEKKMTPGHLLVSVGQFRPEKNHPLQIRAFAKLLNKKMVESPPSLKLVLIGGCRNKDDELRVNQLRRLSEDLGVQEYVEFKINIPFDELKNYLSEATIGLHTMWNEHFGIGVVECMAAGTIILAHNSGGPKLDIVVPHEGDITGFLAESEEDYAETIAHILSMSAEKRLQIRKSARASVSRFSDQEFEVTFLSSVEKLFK
Chain of UniProt Q9NRZ7 (Q9NRZ7 whole entry, looked up): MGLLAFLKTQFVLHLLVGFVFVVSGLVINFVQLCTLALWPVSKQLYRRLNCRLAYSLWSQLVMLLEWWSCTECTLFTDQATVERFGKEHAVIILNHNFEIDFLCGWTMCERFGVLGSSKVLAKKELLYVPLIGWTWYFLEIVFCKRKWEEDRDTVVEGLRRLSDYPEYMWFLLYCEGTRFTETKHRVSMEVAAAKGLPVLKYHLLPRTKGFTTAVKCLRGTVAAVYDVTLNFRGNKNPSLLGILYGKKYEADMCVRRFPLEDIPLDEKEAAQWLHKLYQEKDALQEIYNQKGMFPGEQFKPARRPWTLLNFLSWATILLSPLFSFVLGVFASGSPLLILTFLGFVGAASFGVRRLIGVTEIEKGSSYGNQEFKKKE
Chain of UniProt P54707 (P54707 whole entry, looked up): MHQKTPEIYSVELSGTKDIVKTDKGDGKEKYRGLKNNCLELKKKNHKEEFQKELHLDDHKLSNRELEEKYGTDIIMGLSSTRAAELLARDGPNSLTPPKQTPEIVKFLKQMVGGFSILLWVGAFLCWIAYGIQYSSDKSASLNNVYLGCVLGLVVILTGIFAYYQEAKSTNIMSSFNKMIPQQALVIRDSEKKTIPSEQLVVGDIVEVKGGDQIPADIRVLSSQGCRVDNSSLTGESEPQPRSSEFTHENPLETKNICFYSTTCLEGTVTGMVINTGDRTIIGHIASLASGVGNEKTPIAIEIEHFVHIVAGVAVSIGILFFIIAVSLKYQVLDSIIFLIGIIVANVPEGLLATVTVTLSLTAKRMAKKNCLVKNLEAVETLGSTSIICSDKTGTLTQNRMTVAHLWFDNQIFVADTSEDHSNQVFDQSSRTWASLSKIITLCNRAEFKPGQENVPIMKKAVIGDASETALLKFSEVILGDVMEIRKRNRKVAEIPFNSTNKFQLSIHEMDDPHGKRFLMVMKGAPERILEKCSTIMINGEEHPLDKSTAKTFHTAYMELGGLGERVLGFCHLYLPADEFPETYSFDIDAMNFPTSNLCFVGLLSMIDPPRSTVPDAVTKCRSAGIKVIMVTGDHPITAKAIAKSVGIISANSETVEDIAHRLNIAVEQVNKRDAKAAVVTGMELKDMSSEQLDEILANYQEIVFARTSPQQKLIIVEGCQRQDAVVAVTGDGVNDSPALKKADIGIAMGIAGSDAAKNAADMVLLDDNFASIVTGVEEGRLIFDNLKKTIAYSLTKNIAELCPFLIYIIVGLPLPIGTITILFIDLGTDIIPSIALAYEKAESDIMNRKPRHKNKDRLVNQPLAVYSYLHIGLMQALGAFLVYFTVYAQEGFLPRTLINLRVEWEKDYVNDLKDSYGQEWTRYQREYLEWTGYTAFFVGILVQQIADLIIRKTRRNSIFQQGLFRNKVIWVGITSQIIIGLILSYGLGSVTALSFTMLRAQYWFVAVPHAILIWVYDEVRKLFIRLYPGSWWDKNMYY
Chain of UniProt Q6P6C2 (Q6P6C2 whole entry, looked up): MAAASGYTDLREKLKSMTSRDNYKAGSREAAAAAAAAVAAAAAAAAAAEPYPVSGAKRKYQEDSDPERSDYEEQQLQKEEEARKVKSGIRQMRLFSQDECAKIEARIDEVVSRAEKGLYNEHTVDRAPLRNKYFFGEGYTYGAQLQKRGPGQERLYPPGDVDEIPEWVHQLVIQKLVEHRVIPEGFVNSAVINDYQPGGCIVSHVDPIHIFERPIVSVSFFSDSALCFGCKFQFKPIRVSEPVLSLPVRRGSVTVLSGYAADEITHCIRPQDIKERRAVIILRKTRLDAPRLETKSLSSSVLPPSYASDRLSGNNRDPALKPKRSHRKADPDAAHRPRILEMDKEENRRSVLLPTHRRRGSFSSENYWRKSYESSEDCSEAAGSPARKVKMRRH
Chain of UniProt O95870 (O95870 whole entry, looked up): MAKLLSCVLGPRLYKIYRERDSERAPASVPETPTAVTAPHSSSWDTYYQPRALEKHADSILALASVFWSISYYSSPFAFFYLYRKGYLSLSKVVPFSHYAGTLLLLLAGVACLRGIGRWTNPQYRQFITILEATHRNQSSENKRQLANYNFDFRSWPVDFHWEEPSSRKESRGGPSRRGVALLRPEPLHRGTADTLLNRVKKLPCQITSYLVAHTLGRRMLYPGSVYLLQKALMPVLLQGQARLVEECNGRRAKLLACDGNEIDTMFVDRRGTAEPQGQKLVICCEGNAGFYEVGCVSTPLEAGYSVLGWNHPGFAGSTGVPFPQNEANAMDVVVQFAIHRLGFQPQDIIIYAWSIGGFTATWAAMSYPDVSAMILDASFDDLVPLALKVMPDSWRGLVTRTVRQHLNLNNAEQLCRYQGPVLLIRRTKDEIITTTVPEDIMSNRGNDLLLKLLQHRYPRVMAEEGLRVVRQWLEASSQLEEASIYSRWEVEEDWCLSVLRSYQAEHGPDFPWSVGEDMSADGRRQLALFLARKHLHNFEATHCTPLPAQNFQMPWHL
Chain of UniProt Q9P287 (Q9P287 whole entry, looked up): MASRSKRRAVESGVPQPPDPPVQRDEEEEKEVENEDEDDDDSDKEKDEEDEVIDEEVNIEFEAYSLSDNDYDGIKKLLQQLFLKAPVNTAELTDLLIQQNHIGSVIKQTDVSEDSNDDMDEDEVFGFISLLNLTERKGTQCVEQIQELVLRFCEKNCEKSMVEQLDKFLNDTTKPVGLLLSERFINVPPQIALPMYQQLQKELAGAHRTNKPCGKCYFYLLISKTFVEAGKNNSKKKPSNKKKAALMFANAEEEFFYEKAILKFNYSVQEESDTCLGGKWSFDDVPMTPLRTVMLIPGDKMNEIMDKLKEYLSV
Chain of UniProt Q9BR61 (Q9BR61 whole entry, looked up): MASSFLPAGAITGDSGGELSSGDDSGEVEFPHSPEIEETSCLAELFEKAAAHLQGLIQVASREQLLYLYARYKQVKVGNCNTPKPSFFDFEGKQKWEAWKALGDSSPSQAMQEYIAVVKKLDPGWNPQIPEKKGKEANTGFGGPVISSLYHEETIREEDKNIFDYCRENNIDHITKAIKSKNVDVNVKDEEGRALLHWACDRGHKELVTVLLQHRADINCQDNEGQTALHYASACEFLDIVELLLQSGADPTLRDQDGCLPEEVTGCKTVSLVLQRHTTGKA
Chain of UniProt P49748 (P49748 whole entry, looked up): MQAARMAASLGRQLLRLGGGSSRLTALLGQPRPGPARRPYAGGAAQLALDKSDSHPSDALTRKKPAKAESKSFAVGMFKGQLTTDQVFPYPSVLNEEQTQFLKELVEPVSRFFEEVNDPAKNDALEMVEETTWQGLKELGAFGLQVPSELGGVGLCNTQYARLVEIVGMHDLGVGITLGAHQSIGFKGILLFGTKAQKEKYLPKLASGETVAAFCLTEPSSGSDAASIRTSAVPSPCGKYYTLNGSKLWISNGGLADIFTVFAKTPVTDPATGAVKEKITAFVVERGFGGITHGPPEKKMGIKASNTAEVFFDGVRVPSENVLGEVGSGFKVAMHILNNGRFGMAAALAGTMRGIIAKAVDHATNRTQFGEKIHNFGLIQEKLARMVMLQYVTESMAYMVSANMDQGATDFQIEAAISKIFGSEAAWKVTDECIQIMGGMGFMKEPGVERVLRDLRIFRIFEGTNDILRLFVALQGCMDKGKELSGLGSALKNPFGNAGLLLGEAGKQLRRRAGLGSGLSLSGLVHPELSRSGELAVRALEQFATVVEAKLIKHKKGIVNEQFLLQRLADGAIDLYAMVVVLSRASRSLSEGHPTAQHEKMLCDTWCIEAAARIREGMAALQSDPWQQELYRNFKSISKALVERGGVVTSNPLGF
Chain of UniProt Q9Y6E2 (Q9Y6E2 whole entry, looked up): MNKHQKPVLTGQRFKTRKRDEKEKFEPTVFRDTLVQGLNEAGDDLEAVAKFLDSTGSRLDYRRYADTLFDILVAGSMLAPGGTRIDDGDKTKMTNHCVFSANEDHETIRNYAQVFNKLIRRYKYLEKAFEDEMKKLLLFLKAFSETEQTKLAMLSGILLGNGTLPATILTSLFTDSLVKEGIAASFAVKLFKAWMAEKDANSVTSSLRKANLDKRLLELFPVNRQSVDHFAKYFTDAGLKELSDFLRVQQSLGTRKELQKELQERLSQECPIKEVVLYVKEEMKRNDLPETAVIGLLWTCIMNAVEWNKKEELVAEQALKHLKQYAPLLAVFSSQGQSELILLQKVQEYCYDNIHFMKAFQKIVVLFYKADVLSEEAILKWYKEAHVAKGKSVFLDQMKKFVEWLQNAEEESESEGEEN

| Target | log2 fold change |
| --- | --- |
| BZW2 (UniProt Q9Y6E2) | -0.225 (inactive) |
| ALDH6A1 (UniProt Q02252) | -0.045 (inactive) |
| ATAD3B (UniProt Q5T9A4) | -0.089 (inactive) |
| ASNS (UniProt P08243) | -0.019 (inactive) |
| ALG11 (UniProt Q2TAA5) | -0.093 (inactive) |
| AGPAT5 (UniProt Q9NUQ2) | -0.029 (inactive) |
| ALDH9A1 isoform 3 (UniProt P49189) | -0.011 (inactive) |
| ARL2BP (UniProt Q9Y2Y0) | -0.129 (inactive) |
| ASH2L (UniProt Q9UBL3) | 0.002 (inactive) |
| ACO2 (UniProt Q99798) | -0.142 (inactive) |
| APOB (UniProt P04114) | -0.621 (active) |
| AMFR (UniProt Q9UKV5) | -0.115 (inactive) |
| AKT2 (UniProt P31751) | 1.18 (active) |
| BCAP29 isoform 2 (UniProt Q9UHQ4) | 0.034 (inactive) |
| ADD3 (UniProt Q9UEY8) | 0.047 (inactive) |
| ATP6V0A1 isoform 3 (UniProt Q93050) | -0.184 (inactive) |
| BCCIP isoform 2 (UniProt Q9P287) | -0.096 (inactive) |
| BRD4 (UniProt O60885) | -0.112 (inactive) |

| Target | log2 fold change |
| --- | --- |
| ATL2 (UniProt Q8NHH9) | -0.165 (inactive) |
| BRIX1 (UniProt Q8TDN6) | 0.171 (inactive) |
| ACBD6 (UniProt Q9BR61) | -0.006 (inactive) |
| ABCB6 (UniProt Q9NP58) | -0.456 (active) |
| ATG4B isoform 2 (UniProt Q9Y4P1) | -0.401 (inactive) |
| ALDH18A1 (UniProt P54886) | -0.34 (inactive) |
| AGPAT3 isoform 3 (UniProt Q9NRZ7) | -0.141 (inactive) |
| ANKZF1 (UniProt Q9H8Y5) | 0.072 (inactive) |
| AK6 (UniProt Q9Y3D8) | -0.043 (inactive) |
| AP2S1 (UniProt P53680) | -0.009 (inactive) |
| ACADVL isoform 3 (UniProt P49748) | -0.021 (inactive) |
| ATP5ME (UniProt P56385) | 0.057 (inactive) |
| B4GALT1 (UniProt P15291) | -0.279 (inactive) |
| ALKBH5 (UniProt Q6P6C2) | 0.102 (inactive) |
| ATP12A isoform 2 (UniProt P54707) | 0.075 (inactive) |
| ABHD16A (UniProt O95870) | 0.113 (inactive) |
| BAP1 (UniProt Q92560) | 0.073 (inactive) |
| ARMC8 (UniProt Q8IUR7) | -0.087 (inactive) |

Each target was assayed with NCC(=O)Nc1ccc(-n2nc(C(F)(F)F)cc2-c2ccc3c(ccc4ccccc43)c2)cc1 in the same assay as above.
Summary of the method: as §1

| Target | log2 fold change |
| --- | --- |
| BZW2 (UniProt Q9Y6E2) | -0.066 (inactive) |
| ALDH6A1 (UniProt Q02252) | -0.116 (inactive) |
| ATAD3B (UniProt Q5T9A4) | -0.088 (inactive) |
| ASNS (UniProt P08243) | 0.008 (inactive) |
| ALG11 (UniProt Q2TAA5) | -0.019 (inactive) |
| AGPAT5 (UniProt Q9NUQ2) | -0.047 (inactive) |
| ALDH9A1 isoform 3 (UniProt P49189) | -0.05 (inactive) |
| ARL2BP (UniProt Q9Y2Y0) | -0.088 (inactive) |
| ASH2L (UniProt Q9UBL3) | -0.074 (inactive) |
| ACO2 (UniProt Q99798) | -0.012 (inactive) |
| APOB (UniProt P04114) | -0.806 (active) |
| AMFR (UniProt Q9UKV5) | -0.075 (inactive) |
| AKT2 (UniProt P31751) | -0.051 (inactive) |
| BCAP29 isoform 2 (UniProt Q9UHQ4) | -0.094 (inactive) |
| ADD3 (UniProt Q9UEY8) | -0.001 (inactive) |
| ATP6V0A1 isoform 3 (UniProt Q93050) | 0.008 (inactive) |
| BCCIP isoform 2 (UniProt Q9P287) | -0.011 (inactive) |
| BRD4 (UniProt O60885) | -0.119 (inactive) |

| Target | log2 fold change |
| --- | --- |
| ATL2 (UniProt Q8NHH9) | -0.094 (inactive) |
| BRIX1 (UniProt Q8TDN6) | 0.132 (inactive) |
| ACBD6 (UniProt Q9BR61) | 0.001 (inactive) |
| ABCB6 (UniProt Q9NP58) | -0.015 (inactive) |
| ATG4B isoform 2 (UniProt Q9Y4P1) | -0.151 (inactive) |
| ALDH18A1 (UniProt P54886) | -0.219 (inactive) |
| AGPAT3 isoform 3 (UniProt Q9NRZ7) | -0.041 (inactive) |
| ANKZF1 (UniProt Q9H8Y5) | -0.001 (inactive) |
| AK6 (UniProt Q9Y3D8) | -0.138 (inactive) |
| AP2S1 (UniProt P53680) | -0.039 (inactive) |
| ACADVL isoform 3 (UniProt P49748) | -0.032 (inactive) |
| ATP5ME (UniProt P56385) | -0.04 (inactive) |
| B4GALT1 (UniProt P15291) | 0.199 (inactive) |
| ALKBH5 (UniProt Q6P6C2) | 0.052 (inactive) |
| ATP12A isoform 2 (UniProt P54707) | 0.003 (inactive) |
| ABHD16A (UniProt O95870) | 0.049 (inactive) |
| BAP1 (UniProt Q92560) | 0.012 (inactive) |
| ARMC8 (UniProt Q8IUR7) | 0.002 (inactive) |
